This passage reports growth inhibition results from PubChem BioAssay (NCI).

This is part of a sample that, as a whole, favours compounds with a hit. Of some 79,000 tested, about 15% had one in any assay. Unmarked numbers belong to inactive results. The source made the active and inactive calls. No stated cut-off is given here; in the data, active means growth inhibition above about 70%; inactive means the rest.

Assay [1] in a line: NCI Yeast Anticancer Drug Screen. Data for the rad50 strain (AID 155).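 Further: 0% = growth of vehicle-only cultures of the same strain.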 Particulars: S. cerevisiae rad50 strain growth inhibition, active compounds read high. In a few lines: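 DNA repair mutant yeast, compound exposure, growth read-out; inhibition is taken relative to vehicle.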
Assay [2] is described as follows: NCI Yeast Anticancer Drug Screen. Data for the mec2-1 strain (AID 157). Particulars: S. cerevisiae mec2-1 strain, active compounds read high. In short, it runs like this: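 Strain: mec2-1 (DNA repair/cell cycle alteration). Compound exposure, then growth measured; inhibition expressed relative to vehicle.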
Assay [3] can be described thus: NCI Yeast Anticancer Drug Screen. Data for the sgs1 mgt1 strain (AID 161).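 Further: 0% = growth of cultures given vehicle only.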 Particulars: S. cerevisiae sgs1 mgt1 strain, active compounds read high. In a few lines:
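Genetically altered yeast, compound exposure, growth inhibition relative to vehicle.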

The nature of assay [4]: NCI Yeast Anticancer Drug Screen. Data for the cln2 rad14 strain (AID 165).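 Further: 0% = growth equal to vehicle treated cultures.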 The settings on record: S. cerevisiae cln2 rad14 strain, active compounds read high. In a few lines: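 Compounds are applied to the cln2 rad14 yeast strain, and growth is then compared with that of vehicle-treated cultures to give inhibition.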
Assay [5] can be described thus: NCI Yeast Anticancer Drug Screen. Data for the bub3 strain (AID 167). Particulars: S. cerevisiae bub3 mutant strain, active compounds read high. In a few lines:
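In this screen, a yeast mutant lacking normal mitotic checkpoint function is challenged with compound. Relative growth versus vehicle gives the inhibition value.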

The nature of assay [6]: NCI Yeast Anticancer Drug Screen. Data for the mlh1 rad18 strain (AID 175). The settings on record: S. cerevisiae mlh1 rad18 strain growth inhibition, active compounds read high. In short, it runs like this: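 Read-out is yeast growth inhibition, calculated against vehicle-only controls. The compound was applied to a strain engineered with DNA damage repair alterations.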
[7] abbreviates: at 5.0 µM (retest, dose inferred, filed as 0.5).
Where [8] appears, read: at 50.0 µM (retest, dose inferred, filed as 5.0).

`ON=C1Cc2ccccc2-c2ccccc2C1`: the growth inhibition in assay [1] (setting [7]) was 2%; in assay [1] (setting [8]), 1%; in assay [1] (at 50.0 µM), -23%; in assay [2] (setting [7]) it was 2%; in assay [2] (setting [8]), 5%; in assay [2] (at 50.0 µM) it was -11.1%. For the same compound, the growth inhibition in assay [3] (setting [7]) was 8%; in assay [3] (setting [8]), 4%; in assay [3] (at 50.0 µM) it was -3.3%; in assay [4] (setting [7]), 1%; in assay [4] (setting [8]), 7%; in assay [4] (at 50.0 µM), 39.2%. Further, the growth inhibition in assay [5] (setting [7]) is -5%; in assay [5] (setting [8]) it was 1%; in assay [5] (at 50.0 µM), 6.1%; in assay [6] (setting [7]), -3%; in assay [6] (setting [8]) it was -2%; in assay [6] (at 50.0 µM) it was 17.1%.
For the compound `O=C(Nc1ccccc1)OCCCCl`, the growth inhibition in assay [1] (setting [7]) is -7%; in assay [1] (setting [8]) it was -4%; in assay [1] (at 50.0 µM), 9.1%; in assay [2] (setting [7]), -7%; in assay [2] (setting [8]), 1%; in assay [2] (at 50.0 µM), -13.3%. The growth inhibition in assay [3] (setting [7]) is -16%; in assay [3] (setting [8]), 25%; in assay [3] (at 50.0 µM) it was 30.6%; in assay [4] (setting [7]) it was 25%; in assay [4] (setting [8]), -7%; in assay [4] (at 50.0 µM), 64.3%. The growth inhibition in assay [5] (setting [7]) was -19%; in assay [5] (setting [8]), -19%; in assay [5] (at 50.0 µM), 7.3%; in assay [6] (setting [7]), -23%; in assay [6] (setting [8]), -8%; in assay [6] (at 50.0 µM), 12.4%.
Take `CC(=O)OC1OC2C(NC(=O)OC(C)(C)C)C1CC2(OCc1ccccc1)OCc1ccccc1` (stereo not given): the growth inhibition is 35% in assay [1] (setting [7]); 35% in assay [1] (setting [8]); 23.6% in assay [1] (at 50.0 µM); 25% in assay [2] (setting [7]); 25% in assay [2] (setting [8]); -24.4% in assay [2] (at 50.0 µM). The growth inhibition in assay [3] (setting [7]) is 29%; in assay [3] (setting [8]), 29%; in assay [3] (at 50.0 µM), -3.2%; in assay [4] (setting [7]), 8%; in assay [4] (setting [8]) it was 8%; in assay [4] (at 50.0 µM) it was 9.6%. Moreover, the growth inhibition in assay [5] (setting [7]) is 18%; in assay [5] (setting [8]), 18%; in assay [5] (at 50.0 µM), -12.8%; in assay [6] (setting [7]) it was 28%; in assay [6] (setting [8]), 28%; in assay [6] (at 50.0 µM), 9%.
Consider `CC(C(=O)N1C(=O)N(C(=O)C(C)C(O)c2ccccc2)C(c2ccccc2)C1c1ccccc1)C(O)c1ccccc1` (stereo not given), for which the growth inhibition in assay [1] (setting [7]) was 3%; in assay [1] (setting [8]), 91% (active); in assay [1] (at 50.0 µM) it was 89.2% (active); in assay [2] (setting [7]), -10%; in assay [2] (setting [8]), 92% (active); in assay [2] (at 50.0 µM) it was 91.5% (active). Besides, the growth inhibition is -9% in assay [3] (setting [7]); 91% (active) in assay [3] (setting [8]); 91.9% (active) in assay [3] (at 50.0 µM); 29% in assay [4] (setting [7]); 89% (active) in assay [4] (setting [8]); 90.1% (active) in assay [4] (at 50.0 µM). Moreover, the growth inhibition is -18% in assay [5] (setting [7]); 96% (active) in assay [5] (setting [8]); 88.2% (active) in assay [5] (at 50.0 µM); 23% in assay [6] (setting [7]); 91% (active) in assay [6] (setting [8]); 91.3% (active) in assay [6] (at 50.0 µM).
With `O=C(O)CSc1ccc(N=C=S)cc1`, the growth inhibition in assay [1] (setting [7]) was -5%; in assay [1] (setting [8]) it was 96% (active); in assay [1] (at 50.0 µM) it was -8.1%; in assay [2] (setting [7]), 3%; in assay [2] (setting [8]) it was 91% (active); in assay [2] (at 50.0 µM) it was 8.15%. Moreover, the growth inhibition in assay [3] (setting [7]) was 9%; in assay [3] (setting [8]) it was 93% (active); in assay [3] (at 50.0 µM), -2.75%; in assay [4] (setting [7]), -9%; in assay [4] (setting [8]), 69%; in assay [4] (at 50.0 µM), 4.8%. Further, the growth inhibition in assay [5] (setting [7]) is -27%; in assay [5] (setting [8]), 95% (active); in assay [5] (at 50.0 µM), 0.55%; in assay [6] (setting [7]), 37%; in assay [6] (setting [8]) it was 98% (active); in assay [6] (at 50.0 µM), -2.35%.
Turning to `N#Cc1ccc(C(F)(F)F)cc1[N+](=O)[O-]`, the growth inhibition in assay [1] (setting [7]) was 47%; in assay [1] (setting [8]), 99% (active); in assay [1] (at 50.0 µM), 99% (active); in assay [2] (setting [7]) it was 44%; in assay [2] (setting [8]) it was 99% (active); in assay [2] (at 50.0 µM), 99.2% (active). The growth inhibition in assay [3] (setting [7]) was 63%; in assay [3] (setting [8]), 99% (active); in assay [3] (at 50.0 µM), 99.4% (active); in assay [4] (setting [7]) it was 20%; in assay [4] (setting [8]), 99% (active); in assay [4] (at 50.0 µM), 98.8% (active). In addition, the growth inhibition is 31% in assay [5] (setting [7]); 99% (active) in assay [5] (setting [8]); 99.2% (active) in assay [5] (at 50.0 µM); 37% in assay [6] (setting [7]); 99% (active) in assay [6] (setting [8]); 99.2% (active) in assay [6] (at 50.0 µM).
`COc1ccc(/C=C2\NC(=O)NC2=O)cc1`: the growth inhibition in assay [1] (setting [7]) is 0%; in assay [1] (setting [8]), 7%; in assay [1] (at 50.0 µM), -1.65%; in assay [2] (setting [7]), -4%; in assay [2] (setting [8]), 5%; in assay [2] (at 50.0 µM), -6.8%. Also, the growth inhibition was -1% in assay [3] (setting [7]); 3% in assay [3] (setting [8]); -0.65% in assay [3] (at 50.0 µM); -4% in assay [4] (setting [7]); -3% in assay [4] (setting [8]); 24.1% in assay [4] (at 50.0 µM). Also, the growth inhibition in assay [5] (setting [7]) was 27%; in assay [5] (setting [8]), 22%; in assay [5] (at 50.0 µM), 6.25%; in assay [6] (setting [7]), -1%; in assay [6] (setting [8]) it was 5%; in assay [6] (at 50.0 µM) it was 18.6%.
As to `Cc1ccc(CN2CC(=O)N3Cc4ccccc4CN3C(=O)C2)cc1`, the growth inhibition in assay [1] (setting [7]) was -1%; in assay [1] (setting [8]), -3%; in assay [1] (at 50.0 µM), -3.95%; in assay [2] (setting [7]), -6%; in assay [2] (setting [8]), -15%; in assay [2] (at 50.0 µM), 6.6%. Further, the growth inhibition is 4% in assay [3] (setting [7]); 4% in assay [3] (setting [8]); 10.4% in assay [3] (at 50.0 µM); 0% in assay [4] (setting [7]); -3% in assay [4] (setting [8]); -8.8% in assay [4] (at 50.0 µM). The growth inhibition was 5% in assay [5] (setting [7]); 30% in assay [5] (setting [8]); 83.4% (active) in assay [5] (at 50.0 µM); -5% in assay [6] (setting [7]); -2% in assay [6] (setting [8]); -20.2% in assay [6] (at 50.0 µM).
For `CS(=O)(=O)OCCN(CCOS(C)(=O)=O)c1ccc(C=Nc2ccc3oc(=O)ccc3c2)cc1`, the growth inhibition in assay [1] (setting [7]) was 32%; in assay [1] (setting [8]), 97% (active); in assay [1] (at 50.0 µM), 52.1%; in assay [2] (setting [7]) it was 35%; in assay [2] (setting [8]), 95% (active); in assay [2] (at 50.0 µM) it was 77.1% (active). Moreover, the growth inhibition in assay [3] (setting [7]) is 22%; in assay [3] (setting [8]), 86% (active); in assay [3] (at 50.0 µM), 65.2%; in assay [4] (setting [7]), 13%; in assay [4] (setting [8]), 77% (active); in assay [4] (at 50.0 µM) it was 22.4%. The growth inhibition in assay [5] (setting [7]) was -4%; in assay [5] (setting [8]) it was 14%; in assay [5] (at 50.0 µM), 40.1%; in assay [6] (setting [7]), 72% (active); in assay [6] (setting [8]) it was 97% (active); in assay [6] (at 50.0 µM) it was 88.7% (active).
Turning to `COc1ccc(C2=C(Cl)C(=O)N(c3ccc(OC)cc3)C(=O)C2(Cl)Cl)cc1`, the growth inhibition in assay [1] (setting [7]) was 8%; in assay [1] (setting [8]), 82% (active); in assay [1] (at 50.0 µM), 85.6% (active); in assay [2] (setting [7]), -10%; in assay [2] (setting [8]) it was 87% (active); in assay [2] (at 50.0 µM), 97.8% (active). For the same compound, the growth inhibition was 9% in assay [3] (setting [7]); 88% (active) in assay [3] (setting [8]); 67.1% in assay [3] (at 50.0 µM); -4% in assay [4] (setting [7]); 42% in assay [4] (setting [8]); 56.8% in assay [4] (at 50.0 µM). The growth inhibition in assay [5] (setting [7]) was -8%; in assay [5] (setting [8]), 84% (active); in assay [5] (at 50.0 µM), 94.9% (active); in assay [6] (setting [7]), 6%; in assay [6] (setting [8]), 71% (active); in assay [6] (at 50.0 µM), 95.8% (active).
